# KCNH2 WT inh = inhibitors of human wildtype KCNH2 potassium channel; U2OS, BacMam KCNH2, thallium flux FluxOr; hits give low values; AID 720551; 340,000 compounds, 0.37% hits; Q12809; activity change, % at 1.84 µM;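 active means maximum activity change below -70%; inconclusive means maximum activity change between -70% and -50%; inactive means maximum activity change above -50%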; further: on the % scale 0 is the no-effect control and ±100 the full control effect
#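 U2OS cells were transduced with wild-type KCNH2 virus (2.03 x 10^8 / mL) for 4 h at room temperature, then cultured overnight at 37 C. Thallium flux was read with FluxOr dye. Rate constants were normalized to DMSO controls.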
# GLP1R inv ag = GLP-1 receptor (human) inverse agonism. Potency, µM (highest dose often 38.3 µM), for inactives: top-dose activity change, negative = inhibition, most hits filed as inhibitors. 410,000 compounds, 1.6% hits. P43220. HEK293 GLP-1R CRE-luciferase, luminescence, 24 h; GLP-1R form is constitutively active; further: potency means the concentration at half of the fitted maximal effect; on the % scale 0 is the no-effect control and ±100 the full control effect; nearly all actives have a fitted effect of over 55% in size
#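 HEK293 cells stably co-expressing a cAMP-responsive luciferase reporter and constitutively active GLP-1R were seeded, incubated 12 h, then exposed to compounds for 24 h at 37 C. Luminescence was read 12 min after detection reagent; inverse agonists lower signal.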
# KCNH2 3.1 inh = KCNH2 3.1 (human) potassium channel inhibition; 340,000 compounds, 0.95% hits; AID 720553; U2OS KCNH2 3.1, thallium flux FluxOr; hits give low values; activity change, % (tested at about 1.8 µM);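 active means maximum activity change below -70%; inconclusive means maximum activity change from -70% to -50%; inactive means maximum activity change above -50%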;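 further: thallium influx rate constant from kinetic fluorescence after stimulation buffer; on the % scale 0 is the no-effect control and ±100 the full control effect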
#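 FluxOr-based Tl+ influx in U2OS cells transduced with KCNH2 3.1 virus; rate constants normalized to DMSO controls.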
# GLP1R cytotox = cytotoxic in the GLP-1 receptor inverse agonist counter-screen. AID 624418. Potency, µM (doses to about 38.3 µM), inactives show at the top dose activity change, negative = inhibition, usual class: inhibitors. HEK293 cAMP-luciferase reporter cells, luminescence, 24 h. 410,000 compounds, 0.13% hits;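 further: loss of luciferase light is scored as toxicity; potency means the concentration at half of the fitted maximal effect; on the % scale 0 is the no-effect control and ±100 the full control effect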
#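 Seeding density was 200 cells/uL; after overnight-length (12 h) culture, 23 nL compounds went on for 24 h at 37 °C. Readout used a luciferase detection reagent, luminescence taken after 12 min at room temperature.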
# GLS inh = blocks human kidney-isoform glutaminase activity | AID 624170 | Potency, µM (series often up to 45.5 µM), without a hit: at the highest dose activity change, negative = inhibition, most hits filed as inhibitors | 410,000 compounds, 0.21% hits | O94925 | GLS enzymatic activity, qHTS titration; further: potency means the concentration at half of the fitted maximal effect; on the % scale 0 is the no-effect control and ±100 the full control effect
# Target sequence (O94925 whole entry, looked up, canonical isoform): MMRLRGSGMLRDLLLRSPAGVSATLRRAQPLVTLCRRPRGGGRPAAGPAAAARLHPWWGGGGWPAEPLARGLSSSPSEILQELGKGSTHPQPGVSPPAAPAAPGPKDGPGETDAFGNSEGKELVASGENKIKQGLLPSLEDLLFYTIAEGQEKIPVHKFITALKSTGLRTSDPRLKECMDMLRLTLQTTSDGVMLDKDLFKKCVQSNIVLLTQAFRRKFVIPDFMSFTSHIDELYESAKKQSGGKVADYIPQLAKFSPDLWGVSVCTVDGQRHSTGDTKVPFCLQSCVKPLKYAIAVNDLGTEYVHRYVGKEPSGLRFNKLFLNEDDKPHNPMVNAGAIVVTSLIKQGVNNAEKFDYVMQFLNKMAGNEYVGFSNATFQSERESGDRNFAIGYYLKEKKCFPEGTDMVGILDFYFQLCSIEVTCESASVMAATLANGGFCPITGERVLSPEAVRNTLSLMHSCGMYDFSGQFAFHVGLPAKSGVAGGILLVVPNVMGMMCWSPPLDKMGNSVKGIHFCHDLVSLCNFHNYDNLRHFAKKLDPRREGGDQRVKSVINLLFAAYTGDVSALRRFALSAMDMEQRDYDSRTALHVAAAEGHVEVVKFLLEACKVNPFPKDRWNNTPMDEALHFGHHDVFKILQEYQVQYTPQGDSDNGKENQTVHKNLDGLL
#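 hKGA in 45 mM KH2PO4 pH 8.2, 0.02% Tween-20 with pin-transferred compounds; 1 mM L-glutamine (stock) plus glutamate oxidase/HRP/Amplex Red coupling added. Fluorescence read initially and after 30 min at RT.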
# GLP-1R agonist = activates the human GLP-1 receptor; HEK293 GLP-1R CRE-luciferase, luminescence, 4-6 h; cells express a hypersensitive GLP-1R form; Potency, µM (titrated, usually from 45.6 µM), without a hit: at the top dose activation, usual class: activators; 380,000 compounds, 0.007% hits; AID 624172; further: potency means the concentration at half of the fitted maximal effect; % of control where 0% means no effect
# Numbers without * were called inactive; i = inactive; ? = inconclusive; / = not tested or not shown; ! = not confirmed by another sample; [ ] = remark or other dose. Most compounds without a hit are left out; they make up all but 2.8% or so of the library. Unless noted, the call rests on the fitted dose curve; in most records, active means well fitted curve in the direction sought with a large enough effect; inconclusive means small, poorly fitted or top-dose-only effect, or another doubt; inactive means no such curve, though single readings can be large; an effect the other way counts as inactive or inconclusive.
SMILES,KCNH2 WT inh,GLP1R inv ag,KCNH2 3.1 inh,GLP1R cytotox,GLS inh,GLP-1R agonist
CN(C)C(=O)CNC(=O)Cc1ccccc1,/,/,/,/,-7%,?
C[C@H]1CNCCc2ccc(Cl)cc21,/,/,/,/,-5%,0%
CS(=O)(=O)c1ccc(C2=C(CNC(=O)c3cccs3)[C@H]3CC[C@@H](C2)N3Cc2ccccc2)cc1,?,11%,-1,1%,0%,5%
Cc1ccc(/C=C/c2onc(C)c2S(=O)(=O)N2CCC(C(=O)N3CCC(N(C)C(C)C)CC3)CC2)cc1,/,?,/,?,0%,/
COc1ccc(OCC(=O)Nc2ccc(OC)c(S(=O)(=O)N3CCCCC3)c2)cc1,-6,?,21,?,-10%,5%
CCN(CC)CCc1c[nH]c2ccccc12,/,/,/,/,60%[147 µM],-6%[147 µM]
COC(=O)C1=C(c2ccc(S(C)(=O)=O)cc2)C[C@@H]2CC[C@H]1N2C(=O)N1CCC(C)CC1,-14,21%,-99*,-2%,-16%,9%
O=c1c2ccccc2nc(/C=C/c2cccnc2)n1Cc1ccccc1,7,5µM*,-6,-22%,?,10%
CN1CCN=C(c2ccccc2)c2cc(Cl)ccc21,/,/,/,/,-3%,?
COc1cccc(CN(C)C[C@@H]2OCc3ccccc3-c3c(n(C)c4ccccc34)C(=O)N([C@@H](C)CO)C[C@H]2C)c1,-10,10µM*,-17,?,-4%,-3%
CN(C)S(=O)(=O)c1ccc(C(=O)NCCSc2c(-c3ccccc3)[nH]c3ccccc23)cc1,/,?,/,-6%,-2%,/
CC1CCCCN1C(=O)c1cc2nc(-c3ccccc3)cc(-c3ccccc3)n2n1 (centres undefined),4,?,-46,83%,-3%,4%
CN(C)C1(c2nnnn2CCOC(=O)Nc2ccc(Cl)cc2)CCCCC1,0,7.1µM*,-45,-17%,-2%,2%
CN1C(=O)C(=Cc2ccc(N3CCCCCC3)o2)C(=O)N(C)C1=S,-7,21%,-9,-19%,2%,-6%
CC/C(=N\Nc1ccccc1)c1c(O)n(-c2ccc(OC)cc2)c(=O)[nH]c1=O,-3,?,-10,-21%,10µM*,1%
CCOc1ccc(Nc2nc(N)c(C(=O)c3ccccc3Cl)s2)cc1,/,?,/,?,0%,/
Cc1ccc([C@H]2N[C@]3(CCCN(Cc4ccc(C(F)(F)F)cc4)C3=O)[C@H]3C(=O)N(Cc4ccccc4)C(=O)[C@@H]23)cc1,-10,?,32,-2%,-3%,-2%
CN(Cc1ccccc1)C(=O)c1ccc(Nc2nc(C(N)Cc3ccc(C(F)(F)F)cc3)cs2)nc1 (centres undefined),/,?,/,?,15%,-8%
N#CC(C(=O)C12CC3CC(CC(C3)C1)C2)c1nc2ccccc2[nH]1 (centres undefined),10,1.1µM*,-16,-10%,17%,-3%
C=C1CCN([C@@H](Cc2ccccc2)C(=O)Nc2ccc(OC)cc2)S(=O)(=O)c2ccccc21,-12,?,1,-1%,1%,3%
CCCCN(Cc1ccccc1)C1CCN(CCc2ccccc2)CC1,-10,10µM*,-49,-2%,-22%,1%
COc1cccc(NC(=O)CN(C)C(=O)c2ccccc2OCC(=O)Nc2cccc(C(F)(F)F)c2)c1,-13,?,-7,?,2%,-31%
CCCCCn1c(=O)c(C(=O)NCc2ccncc2)c(O)c2ccccc21,-75*,0%,-13,-5%,20%,2%
Clc1ccc(C(Cl)(Cl)Cl)c(Cl)c1,-8,5%,-14,0%,-8%,4%
O=[N+]([O-])c1cc(-n2cnnn2)ccc1N1CCC(Cc2ccccc2)CC1,4,?,-81*,?,5%,18%
SMILES,KCNH2 WT inh,GLP1R inv ag,KCNH2 3.1 inh,GLP1R cytotox,GLS inh,GLP-1R agonist
COC(=O)C1=C(c2ccc(OC(F)(F)F)cc2)C[C@@H]2CC[C@H]1N2C(=O)NCC1CC1,2,10µM*,2,-19%,16%,6%
Cc1cccc(/C=C(\c2nc3ccccc3[nH]2)S(=O)(=O)c2ccccc2)c1,-3,5µM*,31,8.9µM*,0%,0%
C=C[C@@H]1C[C@@]1(C)[C@@H](NP(=O)(c1ccccc1)c1ccccc1)c1ccccc1,-5,10µM*,-13,7%,0%,11%
COP(=S)(OC)Oc1cc(Cl)c(Cl)cc1Cl,/,/,/,/,-1%,-1%
CCCC1=Nc2cc(C(=O)NCCc3ccc(OC)cc3OC)ccc2Sc2ccccc21,/,?,/,-10%,-7%,2%
CCCNc1nc2c(c(=O)[nH]c(=O)n2C)n1Cc1ccc(F)cc1,-14,65%,4,3%,1%,12%
COc1cc(/C=C2\SC(=S)N(CCC(=O)N3CCCCC3)C2=O)cc(OC)c1OC,-9,10µM*,-8,?,-1%,5%
O=C(Nc1cccc(Cl)c1)OCC#CCN1CCCC1,11,-38%,-1,-11%,3%,7%
Fc1ccc([C@@H]2CCNC[C@H]2COc2ccc3c(c2)OCO3)cc1,-2,8.9µM*,-1,?,-8%,-6%
COc1cccc(-c2nn(-c3ccc(C)cc3)cc2C(=O)N(C)CC(=O)Nc2cccc(F)c2)c1,-4,7.1µM*,-14,?,0%,-4%
CC(C(=O)c1cn(C)c2ccccc12)c1ccccc1 (centres undefined),-5,?,-9,5%,-7%,3%
CS(=O)(=O)c1ccc(C2=C(CNC(=O)c3cccs3)[C@H]3CC[C@@H](C2)N3Cc2ccco2)cc1,-41,4%,-94*,2%,4%,-4%
CCOc1cccc(=NC2CCCCC2)c2c(C)n(C)c(C)c12,-5,10µM*,1,?,7%,-14%
O=C1NC(=O)C(=Cc2csc3ccccc23)C(=O)N1,-209*,-3%,-180*,0%,-6%,-6%
Cc1nc2ccccc2c(=O)n1-c1ccccc1Cl,/,/,/,/,-11%[99.4 µM],23%[96 µM]
COC(=O)[C@@H]1[C@@H](C(=O)OC)C2(c3ccccc3-c3ccccc32)N(c2ccc(Cl)cc2)N1C#N,1,4µM*,-14,-11%,10%,-16%
Cc1ccc(OP(=O)(NCc2ccccc2)Oc2ccc(C)cc2)cc1,-12,7.1µM*,-87*,-2%,-5%,7%

# Source: PubChem BioAssay (National Center for Advancing Translational Sciences (NCATS))
